54 molecules from PubChem BioAssay AID1508624 (National Center for Advancing Translational Sciences (NCATS), 2021) can be followed below.

Among all 48,000 compounds or so, about 120 (0.25%) were called active. About 4% were inconclusive and are not listed. Calls follow the shape of the dose curve; as a rule, active = well fitted activation curve with a large enough effect; inconclusive = small, poorly fitted or top-dose-only effect, or another doubt; inactive = no such curve, though single readings can be large or run the other way. The sample as a whole holds a higher share of actives than the screen did.

A short description of the test: Primary qHTS for Identification of Small Molecule Activators of Huntingtin-Antisense Promoter Activity. Also: nearly all actives have a fitted effect of over 55% in size. Conditions: HEK293 HTT-AS promoter firefly luciferase reporter (activity 0% = vehicle and -100% = no light), 24 h; series mostly up to 57.5 µM. An excerpt:
Assay Provider: Russell L. Margolis M.D.
Department Neurology, Johns Hopkins University School of Medicine, Baltimore, MD
Huntington's Disease (HD) is a neurodegenerative disorder caused by a CAG repeat expansion in exon 1 of huntingtin (HTT). While there are currently no disease-modifying treatments for HD, recent efforts have focused on development of nucleotide-based therapeutics to lower HTT expression. As an alternative to siRNA or oligonucleotide methods, we hypothesized that suppression of HTT expression might be accomplished by small molecules that either (1) directly decrease HTT expression by suppressing HTT promoter activity or (2) indirectly decrease HTT expression by increasing the promoter activity of HTT-AS, the gene antisense to HTT that appears to inhibit expression of HTT.
We developed and employed a high throughput screen for modifiers of HTT and HTT-AS promoter activity using luminescent reporter HEK293 cells; of the 52,041 compounds tested, we identified 898 replicable hits. We used a rigorous stepwise approach to assess compound toxicity and the capacity of the compounds to specifically lower huntingtin protein in 5 different cell lines, including HEK293 cells, HD lymphoblastoid cells, mouse primary neurons, HD iPSCs differentiated into cortical-like neurons, and HD hESCs. We found no compounds which were able to lower huntingtin without lowering cell viability in all assays, though the potential efficacy of a few compounds at non-toxic doses could not be excluded.
SEQUENCE No. (1, 2, 3, etc.); […] (e.g., Cells, Incubation, Reagent, etc.); VALUE and DESCRIPTION.
1; Reagent; 4 uL; 2,500 Hek293 luciferase reporter cells per wells
3; Compound; 23 nL; Control inhibitor / compound library
5; Reagent; 2.5 uL; Firefly Luc reagent; Dual-Glo Luciferase Reporter Assay System (Promega)
6; Time; 10 min; room temperature incubation
7; Detection; Luminescence; FLuc
NOTES (numbers refer to sequence above)
1; High-throughput screening, measuring luminescence from a Hek293 luciferase reporter, was performed in 1,536 well white-walled tissue-culture treated plates. 2,500 cells were plated in 4 µL of Opti-MEM per well using a Multidrop Combi Reagent Dispenser (ThermoFisher).
2; Assay plates were cultured for 24 hours.
3; Control inhibitor (PTC124; final concentration of 50 uM) and compound library (at final concentrations of 460 nM - 57.5 uM) were added to the assay plate using the Kalypsis Pintool Robotic System equipped with 1536 pinheads.
4; Cells were then incubated for 24 hours at 37 degrees C prior to luminescence measurements.
5; In all cases, luminescence was measured using the Dual-Glo Luciferase Reporter Assay System (Promega) following the manufacturer's instructions.
6; Room temperature incubation.
7; Luminescence signal was obtained using the PerkinElmer ViewLux plate reader. Results were normalized to vehicle control (0% activity) and zero RLU (-100% activity).
In the case of `CCOc1cc(CNC(=O)c2sc3ncnc(N(C)C4CCCCC4)c3c2C)ccc1OC`, the activity change, positive = activation result was “inactive”.
For `CCOc1ccc(Nc2oc(/C=C/c3ccc(F)cc3)nc2C#N)cc1` the value was “inactive”; for `O=C(C1CC1)N1CCc2cc(Br)cc(S(=O)(=O)N3CCN(c4ccccc4F)CC3)c21`, “inactive”; for `CCC(=O)N1CCc2cc(S(=O)(=O)NC(C(=O)NCCc3ccc(C)cc3)C(C)C)ccc21` (centres undefined), “inactive”.
In the case of `Cc1nn(-c2ccc(F)cc2)c(-n2cccc2)c1C(=O)N1CCN(c2ccccc2)CC1` it was “inactive”; in that of `CCCCOc1ccc(C(=O)Nc2cccc(-c3nc4ccccc4o3)c2C)cc1`, “inactive”.
In the case of `Cc1ccc(CN2C(=O)SC(Nc3ccccc3)C2=O)cc1` (centres undefined) it was “inactive”; in that of `Cc1c(-c2nsc(NC(=O)c3cccc(Cl)c3)n2)nnn1-c1ccccc1C(F)(F)F`, “inactive”; in that of `COc1ccccc1N1CCN(c2ncnc3onc(-c4ccc(F)cc4)c23)CC1`, “inactive”.
In the case of `CCCN1CN=C(NS(=O)(=O)c2ccc(NC(C)=O)cc2)NC1`, the activity change, positive = activation result was “inactive”.
For `Cc1ccc(C)c(Cn2c(C(=O)O)c(CNCc3cccs3)c3ccccc32)c1` the value was “inactive”; for `COc1ccc2c(c1)c(N1CCCC1=O)c(C(=O)Nc1ccccc1C(F)(F)F)n2C`, “inactive”; for `COc1cc(-c2cc3n(C)c(C)c(CCC(=O)Nc4ccc(F)cc4)c(=O)n3n2)cc(OC)c1OC`, “inactive”.
For `CCc1ccc(C2C(C(=O)Nc3ccccc3)=C(C)Nc3c(C(=O)Nc4ccc(C)cc4)cnn32)cc1` (centres undefined) the value was “inactive”.
As to `O=C(CN1CCSc2ccccc21)N1CCN(c2ccccc2)CC1`, the activity change, positive = activation entry is “inactive”.
For `Cc1ccccc1CCNC(=O)C1CCN(c2nc3ccccc3nc2C(F)(F)F)CC1` the value was “inactive”; for `Cc1cc(C)cc(NC(=O)Cn2c(=O)c3ccccc3n3nncc23)c1`, “inactive”.
Regarding `COc1ccc(Cn2c(=O)c3oc4ccccc4c3n(CC(=O)Nc3ccc(F)cc3F)c2=O)cc1`, the activity change, positive = activation result was “inactive”.
In the case of `CCOc1cc(C=C2C(=O)N(c3ccccc3)N=C2C)cc(Cl)c1OCC(=O)OC` it was “inactive”; in that of `COc1ccc(-c2c3c(=O)n(C)c(=O)n(C)c3c3c(C)nc4ccccc4n23)cc1`, “inactive”; in that of `CCCS(=O)(=O)Nc1cccc(-c2cn3ccsc3n2)c1`, “inactive”.
In the case of `CCOC(=O)C1CCCN(S(=O)(=O)c2cc(-c3cc(C)no3)ccc2OC)C1` (centres undefined) it was “inactive”; in that of `CCC(=O)N1c2ccccc2CC1C(=O)N1CCN(c2ccccc2F)CC1` (centres undefined), “inactive”; in that of `Cc1ccc(C)c(N2CCN(c3ccc4cc(S(=O)(=O)N5CCC(C)CC5)ccc4n3)CC2)c1`, “inactive”.
For `Cc1cccc(C)c1-n1ncc(C(=O)NCCCN2CCCCC2)c1C1CCN(C(=O)OC(C)(C)C)CC1` the value was “inactive”; for `Cc1cccc(N2CCN(C(=O)CCn3c(=O)c4cccn4c4cccnc43)CC2C)c1` (centres undefined), “inactive”; for `Cc1ccc(NC(=O)CSc2nc3c([nH]c4ccccc43)c(=O)n2-c2ccccc2)cc1Cl`, “inactive”.
With `O=S(=O)(c1ccc2nc(N3CCN(c4cccc(Cl)c4)CC3)ccc2c1)N1CCCCC1`, the activity change, positive = activation result is “inactive”.
In the case of `CCOc1ccc(NC(=O)c2c(NC(=O)Cc3ccccc3)sc3c2CCCCC3)cc1` it was “inactive”; in that of `Cc1ccc(CNC(=O)Cn2c(=O)ccc3cc(S(=O)(=O)N4CCCC4)ccc32)cc1`, “inactive”; in that of `Cc1ccc2nc(-c3ccc(C)c(NC(=O)Cc4ccccc4)c3)oc2c1`, “inactive”.
For the molecule `C=C1CCC2[C@](C)(CO)C(O)CC[C@]2(C)C1CC=C1C(=O)OCC1O` (some centres undefined), the activity change, positive = activation entry was “inactive”.
For `CCCC(=O)Nc1ccc(NC(=O)c2sc3ccccc3c2Cl)cc1` the value was “inactive”.
In the case of `COc1ccc(Cn2ccn(CC(=O)Nc3cc(C)ccc3C)c(=O)c2=O)cc1` it was “inactive”; in that of `CCSc1nnc2c(n1)OC(c1ccc(OCC(=O)O)cc1)Nc1ccccc1-2` (centres undefined), “inactive”; in that of `CC(=O)c1ccc(NC(=O)c2nc3nc(C)cc(C(F)F)n3n2)cc1`, “inactive”.
In the case of `CC1CCCCN1S(=O)(=O)c1ccc(F)c(C(=O)Nc2ccccc2C(F)(F)F)c1` (centres undefined) it was “inactive”; in that of `O=c1c(=O)n(Cc2c(F)cccc2Cl)ccn1Cc1ccccc1`, “inactive”.
With `Cn1c(=O)cc(OCC(=O)N2CCN(c3ccccc3)CC2)c2ccccc21`, the activity change, positive = activation result is “inactive”.
For `Cc1cc(Cl)ccc1OCC(=O)N(Cc1ccc(N(C)C)cc1)C1CCS(=O)(=O)C1` (centres undefined) the value was “inactive”; for `CCOc1ccc(CCNC(=O)c2csc3c2CCCCC3)cc1`, “inactive”.
As for `COCCCNC(=O)c1ccc(NC(=O)c2nsc3ccccc23)cc1`, the activity change, positive = activation entry was “inactive”.
For `CCN(CC)c1ccc(NC(=O)CN2C(=O)c3cccnc3Oc3ccc(Cl)cc32)c(C)c1` the value was “inactive”; for `O=C(Nc1cc(C(F)(F)F)ccc1Cl)c1cc2nc(-c3ccc4c(c3)OCO4)cc(C(F)(F)F)n2n1`, “inactive”; for `Cc1ccc(Cl)cc1N1CCN(C(=O)c2cn(C)c3ccc(S(=O)(=O)N(C)C4CCCCC4)cc3c2=O)CC1`, “inactive”.
For `COc1ccc(CNS(=O)(=O)c2cc3c4c(c2)CCN4C(=O)CC3)cc1` the value was “inactive”; for `CCOc1ccc(/C=C(\C#N)c2nc3ccccc3c(=O)[nH]2)cc1OC`, “inactive”; for `Cc1ccccc1Cn1nc(C)c(NC(=O)c2cc(-c3ccc(F)cc3)on2)c1C`, “inactive”.
Regarding `CCOC(=O)c1c(C)[nH]c(C)c1S(=O)(=O)N1CCCC(C(=O)NCc2ccccc2Cl)C1` (centres undefined), the activity change, positive = activation entry was “inactive”.
For `CCn1cc(C(=O)N2CCN(c3cc(C)ccc3C)CC2)c(=O)c2cc(S(=O)(=O)N(C)C3CCCCC3)ccc21` the value was “inactive”; for `COC(=O)c1cc(NC(=O)CCS(=O)(=O)c2cc(Br)cc3c2N(C(=O)C2CC2)CC3)cc(C(=O)OC)c1`, “inactive”; for `CC(=O)c1ccc(S(=O)(=O)N2CCC(Oc3ccc(-n4cnnn4)cc3)CC2)cc1`, “inactive”.
Take `CCCN(CCC)S(=O)(=O)c1ccc(C(=O)Nc2sc3c(c2C(=O)OC)CCN(CC)C3)cc1`: the activity change, positive = activation result is “inactive”.
Turning to `COc1ccc(CNC(=O)Cn2nnc(-c3ccc(S(C)(=O)=O)cc3)n2)cc1`, the activity change, positive = activation result was “inactive”.
